# From the supplement of paper PMC13380429
# A number with no mark means an inactive call.
# Test system: Vero E6 infected with SARS-CoV-2
# Assay: inhibition of SARS-CoV-2 cytopathic effect; higher = more antiviral protection, active = above 15
# Settings: 48 h
Compound,inhibition of SARS-CoV-2 cytopathic effect (1 nM),inhibition of SARS-CoV-2 cytopathic effect (8.33 nM),inhibition of SARS-CoV-2 cytopathic effect (100 nM),inhibition of SARS-CoV-2 cytopathic effect (833.33 nM),inhibition of SARS-CoV-2 cytopathic effect (10000 nM)
CC(=O)NCCc1c(Cc2ccccc2)[nH]c2ccccc12 [luzindole],5.27%,4.35%,1.82%,3.18%,3.21%
O=S(=O)(O)CCSSCCS(=O)(=O)O [dimesna],-0.79%,0.36%,0.65%,-1.27%,-1.4%
COc1ccc([C@]2(C#N)CC[C@@H](C(=O)O)CC2)cc1OC1CCCC1 [cilomilast],-1.82%,-3.26%,-2.36%,-1.23%,-0.83%
Cc1nc(C#Cc2ccnc(Cl)c2)c(C)n1-c1ccc(F)cc1 [basimglurant],-0.13%,-0.64%,-2.56%,-1.39%,4.98%
Cc1ccc(C(=O)Nc2ccc(Oc3cc4cnn(C)c4cc3-c3cn[nH]c3)c(F)c2)c(=O)n1-c1ccc(F)cc1,-0.46%,1.35%,-1.01%,-1.13%,-2.06%
C/C=C1/[C@H](O[C@@H]2O[C@H](CO)[C@@H](O)[C@H](O)[C@H]2O)OC=C(C(=O)OC)[C@H]1CC(=O)OCCc1ccc(O)c(O)c1 [oleuropein],0.9%,-0.2%,-0.09%,0.43%,0.52%
Nc1cccc2c1C(=O)N(C1CCC(=O)NC1=O)C2=O (stereo not given) [pomalidomide],1.4%,-0.68%,2.15%,0.83%,2.41%
C[C@]12CC[C@@H]3c4ccc(O)cc4CC[C@H]3[C@@H]1CC[C@@H]2OC(=O)CCC1CCCC1 [estradiol-cypionate],-1.71%,-1.36%,-3.51%,1.21%,1.69%
COc1ccc2[nH]c([S@@+]([O-])Cc3ncc(C)c(OC)c3C)nc2c1 [esomeprazole],-1.94%,-1.72%,-0.5%,-0.9%,0.21%
N#CC(c1ccnc(OCc2ccc(CN3CCOCC3)cc2)n1)c1nc2ccccc2s1 (stereo not given),-1.68%,0.15%,1.92%,2.82%,6.87%
CC(=O)c1cc2c(o1)C(=O)c1ccccc1C2=O [napabucasin],0.24%,1.91%,1.42%,7.16%,-36.6%
O=C(NC[C@H](O)CO)c1ccncc1Nc1ccc(I)cc1F,-1.62%,-4.02%,-9.84%,-13.5%,-14.7%
CCCC(C)C1(CC)C(=O)NC(=O)NC1=O (stereo not given) [pentobarbital],2.05%,2%,1.92%,-1.44%,-1.04%
Cc1ccc(-n2nc(C(C)(C)C)cc2NC(=O)NCc2cc(F)ccc2Oc2ccc3c(cnn3CCO)c2)cc1 [pexmetinib],-0.97%,-3.1%,0.01%,5.81%,3.62%
NCC(=O)Nc1ccc(-n2nc(C(F)(F)F)cc2-c2ccc3c(ccc4ccccc43)c2)cc1,-0.05%,2.22%,2.09%,-1.2%,-3.56%
COc1ccc(CC(=O)NC(/N=C(\NC#N)Nc2cccc3ncccc23)C(C)(C)C)cc1OC (stereo not given),-0.32%,1.83%,1.99%,1.34%,-0.99%
Cc1c(Cc2ccc3ccccc3n2)c2cc(F)ccc2n1CC(=O)O,1.64%,-0.1%,0.44%,-1.23%,-2.21%
C[C@]12CCC(=O)C=C1C=C[C@@H]1[C@@H]2CC[C@@]2(C)[C@H]1CC[C@@]2(O)CCC(=O)O [potassium-canrenoate],-4.66%,-2.95%,2.67%,3.81%,0.36%
CCC1(CC)C(=O)NC(=O)N(C)C1=O [metharbital],0.2%,2.59%,1.14%,0.78%,2.66%

Compound,inhibition of SARS-CoV-2 cytopathic effect (1 nM),inhibition of SARS-CoV-2 cytopathic effect (8.33 nM),inhibition of SARS-CoV-2 cytopathic effect (100 nM),inhibition of SARS-CoV-2 cytopathic effect (833.33 nM),inhibition of SARS-CoV-2 cytopathic effect (10000 nM)
CC(=O)[C@H]1CC[C@H]2[C@@H]3CC[C@H]4C[C@H](O)CC[C@]4(C)[C@H]3CC[C@]12C [allopregnanolone],0.625%,0.465%,-0.195%,0.8%,-0.82%
CC(C)NC[C@@H](O)COc1ccccc1-n1cccc1 (racemic) [isamoltane],1.05%,-0.83%,1.76%,1.65%,-0.73%
CN(C)c1nc(N)c(C(=O)Nc2cccnc2)nc1Cl,1.28%,4.72%,-0.62%,4.15%,0.82%
CCCCCCCCCCCCCCCCCC(=O)OC[C@@H](O)[C@H]1OC[C@H](O)[C@H]1O [sorbitan-monostearate],0.02%,-1.4%,1.63%,2.62%,-0.38%
CC[N+](CC)(CCNC(=O)C(=O)NCC[N+](CC)(CC)Cc1ccccc1Cl)Cc1ccccc1Cl [ambenonium],0.39%,-2.16%,-1.45%,0.75%,0.34%
OC[C@H]1O[C@H]([S-])[C@H](O)[C@@H](O)[C@@H]1O.[Au+] [aurothioglucose],0.67%,-0.7%,-0.3%,0.93%,0.69%
O=C1C(=Cc2cccnc2)C(=O)c2ccccc21,1.43%,1%,3.58%,5.97%,5.97%
C=CC(=O)Nc1ccc2ncnc(Nc3cccc(Br)c3)c2c1,-0.46%,-1.31%,-13.7%,-13.8%,-13.2%
C[C@H]1O[C@H](O[C@H]2[C@H](O)[C@@H](O)[C@@H](O[C@H]3[C@H](O)[C@@H](O)C(O)O[C@@H]3CO)O[C@@H]2CO)[C@H](O)[C@@H](O)[C@@H]1N[C@H]1C=C(CO)[C@@H](O)[C@H](O)[C@H]1O (stereo not given in full) [acarbose],0.51%,1.35%,-0.08%,-0.03%,-0.32%
CCc1cc2c(c(CC)n1)CCC(=O)N2Cc1ccc(-c2ccccc2-c2nnn[nH]2)cc1,-4.46%,-5.09%,-2.79%,-3.64%,-0.49%
COc1cc2nc(N3CCN(C(=O)c4ccco4)CC3)nc(N)c2cc1OC [prazosin],0.79%,-8.02%,-0.93%,-1.57%,1.13%
CN1C[C@@H]2CN(c3ccc(-c4ccccc4)nn3)C[C@@H]2C1,1.02%,-1.9%,0.67%,0.54%,-3.37%
CCN(CC)CCO[C@H]1CC[C@@]2(C)C(=CC[C@@H]3[C@@H]2CC[C@]2(C)C(=O)CC[C@@H]32)C1,1.95%,2.95%,1.19%,3.83%,19.6% (active)
CCOC(=O)N1c2ccc(C(F)(F)F)cc2[C@@H](N(Cc2cc(C(F)(F)F)cc(C(F)(F)F)c2)C(=O)OC)C[C@H]1CC,0.17%,0.5%,0.49%,1.09%,1.77%
Cc1ccnc(NC(=O)C(C)c2cccc(C(=O)c3ccccc3)c2)c1 (stereo not given) [piketoprofen],0.01%,0.74%,2.28%,-1.34%,3.81%
C[C@]12C=CC(=O)C=C1CC[C@@H]1[C@@H]2C(=O)C[C@@]2(C)[C@H]1CC[C@]2(O)C(=O)CO [prednisone],-1.14%,-0.26%,-3.03%,-1.05%,1.02%
CNC(=O)c1cccc(-c2ccc3c(N4CCOC[C@@H]4C)nc(N4CCOC[C@@H]4C)nc3n2)c1,0.89%,-1.74%,-1.86%,0.43%,-2.51%
C[C@@](Cc1ccc(O)c(O)c1)(NN)C(=O)O [carbidopa],-5%,-1.47%,-3.59%,-2.28%,-0.52%
CO[C@@H]1[C@H](O)[C@@H](CO)O[C@H]1n1cnc2c(NC3CCCCC3)ncnc21,-0.97%,1.94%,8.69%,1.46%,-0.79%
